Where “and” joins values, the source holds several entries; their conditions need not be identical. Equal entries are not always repeated. In all, about 57,000 compounds went through this assay and about 200 (0.35%) were called active. The sample holds actives, similar compounds and a random draw of the others, so the mix is not that of the screen. Unmarked numbers belong to inactive results.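 Rule for the calls: active = mean inhibition of replicates at least 50% and every single replicate also reaching 50%; inconclusive = mean inhibition at least 50% but some replicate falls below 50%; inactive = mean inhibition under 50%.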
biological target: Histone-lysine N-methyltransferase EZH2 (Homo sapiens) (UniProt Q15910); assay: inhibition of PRC2 H3K27 methylation – biochemical, DELFIA time-resolved fluorescence, single point, primary screen (AID 651548); details: DELFIA TRF, 1 h, at 12.5 µM, active compounds read high;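 note: dimethyl H3K27 on biotinylated H3 21-44 peptide detected by antibody; plate controls were median neutral control wells for no effect and median positive control wells for full effect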
Sequence (Q15910 whole entry, looked up): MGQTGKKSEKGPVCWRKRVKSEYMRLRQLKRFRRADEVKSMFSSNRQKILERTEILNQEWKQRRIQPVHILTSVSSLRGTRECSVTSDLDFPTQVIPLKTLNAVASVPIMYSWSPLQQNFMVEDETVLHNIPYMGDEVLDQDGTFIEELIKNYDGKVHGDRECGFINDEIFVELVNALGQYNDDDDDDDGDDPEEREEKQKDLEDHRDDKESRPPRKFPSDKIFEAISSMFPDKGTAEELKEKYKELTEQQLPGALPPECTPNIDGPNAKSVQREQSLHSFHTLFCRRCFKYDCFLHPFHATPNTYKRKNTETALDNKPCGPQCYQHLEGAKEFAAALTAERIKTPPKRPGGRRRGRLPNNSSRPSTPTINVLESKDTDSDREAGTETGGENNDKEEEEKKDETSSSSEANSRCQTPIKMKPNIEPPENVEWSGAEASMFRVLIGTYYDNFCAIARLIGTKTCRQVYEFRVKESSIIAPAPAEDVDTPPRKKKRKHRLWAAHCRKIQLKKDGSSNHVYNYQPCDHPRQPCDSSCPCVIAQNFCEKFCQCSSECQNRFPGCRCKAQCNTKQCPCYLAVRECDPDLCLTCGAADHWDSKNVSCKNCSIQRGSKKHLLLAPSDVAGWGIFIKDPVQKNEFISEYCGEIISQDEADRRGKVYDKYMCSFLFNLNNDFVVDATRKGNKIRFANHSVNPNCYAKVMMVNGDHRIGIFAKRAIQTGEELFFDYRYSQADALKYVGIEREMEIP

SMILES	inhibition
CO[C@H]1CN(C)C(=O)c2ccc(NC(=O)C3CCCC3)cc2OC[C@@H](C)NC[C@@H]1C	7.43%
CCCNC(=O)N1C[C@@H](C)[C@@H](OC)CN(C)C(=O)c2ccc(NC(=O)CCC)cc2OC[C@H]1C	-3.61%
CO[C@@H]1CN(C)C(=O)c2cc(NC(=O)C3CC3)ccc2OC[C@H](C)N(C(=O)c2ccccc2F)C[C@H]1C	3.97%
C[C@H](CO)N1C[C@H](C)[C@@H](CN(C)C(=O)c2cccc(F)c2)Oc2cc(-c3cncnc3)ccc2S1(=O)=O	14.3% and -4.79%
COc1cccc(-c2ccc3c(c2)O[C@H](CN(C)C(=O)c2ccccc2F)[C@@H](C)CN([C@@H](C)CO)S3(=O)=O)c1	0.0695%
CO[C@@H]1CN(C)C(=O)c2cc(NC(=O)Nc3ccc4c(c3)OCO4)ccc2OC[C@@H](C)NC[C@@H]1C	3.91%
CCCN1C[C@H](C)[C@@H](OC)CN(C)C(=O)c2ccc(NC(=O)C3CCOCC3)cc2OC[C@H]1C	7.14%
CO[C@H]1CN(C)C(=O)c2cc(NC(=O)C3CCCC3)ccc2OC[C@@H](C)N(C(=O)CC2CC2)C[C@@H]1C	4.88%
C[C@H](NC(=O)C[C@@H]1C[C@@H]2c3cc(NC(=O)Nc4ccc(C(F)(F)F)cc4)ccc3O[C@@H]2[C@H](CO)O1)c1ccccc1	-10.9%
COc1cccc(NC(=O)Nc2ccc3c(c2)OC[C@@H](C)NC[C@@H](C)[C@H](OC)CN(C)C3=O)c1	-3.01%
CCC(=O)N1C[C@@H](C)[C@H](OC)CN(C)C(=O)c2ccc(NC(=O)NC(C)C)cc2OC[C@H]1C	5.57%
C[C@@H]1CN([C@@H](C)CO)C(=O)Cc2cc(NC(=O)C3CCCCC3)ccc2O[C@H]1CN(C)C(=O)Nc1ccccc1	1.25%
CN(C)CCCNC(=O)C[C@H]1C=C[C@@H](NC(=O)Cc2cccnc2)[C@H](CO)O1	13.4%
COc1ccc(CN2C[C@@H](C)[C@H](OC)CN(C)C(=O)c3cc(NC(C)=O)ccc3OC[C@@H]2C)cc1	-2.6%
CN(C)CC(=O)N[C@@H]1CC[C@H](CCn2cc(C3CCCC3)nn2)O[C@H]1CO	-5.37%
CO[C@@H](CN(C)C(=O)c1ccc2c(c1)OCO2)[C@@H](C)CN([C@H](C)CO)S(=O)(=O)c1ccccc1	-0.585%
COC(=O)C1=CO[C@@H](O[C@@H]2O[C@H](CO)[C@@H](O)[C@H](O)[C@H]2O)[C@@H]2[C@@H](C)[C@@H](OC(=O)C3=CO[C@@H](O[C@@H]4O[C@H](CO)[C@@H](O)[C@H](O)[C@H]4O)[C@@H]4[C@@H](C)[C@@H](OC(C)=O)C[C@H]34)C[C@H]12	-4.29%
O=C(C[C@H]1C[C@H]2c3cc(NC(=O)CC4CC4)ccc3O[C@H]2[C@H](CO)O1)NCc1ccccc1	-28.9%
C[C@@H]1CN([C@@H](C)CO)C(=O)c2c(c3ccccc3n2C)-c2ccccc2CO[C@H]1CN(C)C(=O)N[C@H](C)c1ccccc1	-0.352%
CO[C@H]1CN(C)C(=O)c2cc(NS(=O)(=O)c3ccccc3)ccc2OC[C@H](C)NC[C@@H]1C	3.07%
CO[C@@H](CN(C)S(=O)(=O)c1ccc(C)cc1)[C@@H](C)CN([C@@H](C)CO)S(=O)(=O)c1cccc(Cl)c1	9.64%

SMILES	inhibition
CO[C@@H]1CN(C)C(=O)c2ccc(NC(=O)C3CC3)cc2OC[C@@H](C)N(Cc2ccncc2)C[C@@H]1C	8.95%
O=C(C[C@@H]1C=C[C@@H](NC(=O)C2CC2)[C@H](CO)O1)NCCCN1CCOCC1	-1.42%
O=C(C[C@H]1CC[C@H](NC(=O)c2ccncc2)[C@H](CO)O1)Nc1ccccc1	16.3%
CO[C@@H]1CN(C)C(=O)c2cc(NC(=O)NC3CCCCC3)ccc2OC[C@H](C)N(CC2CC2)C[C@H]1C	-6.48%
CO[C@H]1CN(C)C(=O)c2ccc(NS(=O)(=O)c3cn(C)cn3)cc2OC[C@@H](C)N(C)C[C@@H]1C	-2.12%
CN(C)C(=O)C[C@H]1C[C@@H]2c3cc(NC(=O)NC4CCCCC4)ccc3O[C@@H]2[C@@H](CO)O1	9.52%
CCC(=O)N(C)C[C@H]1Oc2cc(C#CC3CCCC3)ccc2S(=O)(=O)N([C@H](C)CO)C[C@@H]1C	10%
CCC(=O)N1C[C@@H](C)[C@@H](OC)CN(C)C(=O)c2ccc(NC(=O)c3ccccc3)cc2OC[C@H]1C	2.93%
CN(C)CC(=O)Nc1ccc2c(c1)[C@H]1C[C@@H](CC(=O)NCc3ccccn3)O[C@@H](CO)[C@H]1O2	-17%
C[C@@H](NC(=O)C[C@H]1C[C@@H]2c3cc(NC(=O)c4ccc5c(c4)OCO5)ccc3O[C@@H]2[C@@H](CO)O1)c1ccccc1	-6.67%
OC[C@@]1(O)CO[C@H](OC[C@H]2O[C@@H](OC(CCCCc3ccc(O)cc3)CCc3ccc(O)cc3)[C@H](O[C@H]3OC[C@](O)(CO)[C@H]3O)[C@@H](O)[C@@H]2O)[C@@H]1O (stereo partly specified)	99% (active)
O=C(Nc1ccccc1F)N[C@@H]1CC[C@H](CCNC(=O)C2CC2)O[C@@H]1CO	-5.22%
O=C(C[C@H]1C=C[C@H](NC(=O)c2cnccn2)[C@@H](CO)O1)NCc1ccccc1F	4.44%
CO[C@@H]1CN(C)C(=O)c2ccc(NC(=O)Nc3c(C)noc3C)cc2OC[C@@H](C)N(C(=O)Nc2cccc(Cl)c2)C[C@H]1C	-3.56%
C[C@@H]1CN([C@@H](C)CO)S(=O)(=O)c2ccc(-c3ccc(F)cc3)cc2O[C@H]1CN(C)C(=O)c1ccccc1F	-11%
Cc1ccccc1S(=O)(=O)NCC[C@@H]1CC[C@H](NC(=O)C2CC2)[C@@H](CO)O1	-14.1%
CO[C@@H]1CN(C)C(=O)c2cc(NC(=O)C3CCC3)ccc2OC[C@H](C)N(C(=O)CN(C)C)C[C@@H]1C	-0.841%
CCCNC(=O)Nc1ccc2c(c1)OC[C@@H](C)N(CCC)C[C@H](C)[C@@H](OC)CN(C)C2=O	0.898%
COCC(=O)Nc1ccc2c(c1)[C@@H]1C[C@H](CC(=O)NCc3cc(F)ccc3F)O[C@@H](CO)[C@@H]1O2	-6.69%
O=C(N[C@H]1CC[C@@H](CCNS(=O)(=O)c2cccc(Cl)c2)O[C@@H]1CO)c1ccncc1	4.59%
O=C(C[C@H]1C[C@@H]2c3cc(NS(=O)(=O)c4ccc(F)cc4)ccc3O[C@@H]2[C@H](CO)O1)NCc1cccc(F)c1	-5.18%

SMILES	inhibition
CC(C)NC(=O)Nc1ccc2c(c1)CC(=O)N([C@H](C)CO)C[C@H](C)[C@@H](CN(C)C(=O)Nc1ccc(F)cc1)O2	-14.2%
O=C(C[C@@H]1C[C@@H]2c3cc(NC(=O)Nc4ccc(F)cc4)ccc3O[C@@H]2[C@H](CO)O1)NCC(F)(F)F	-13.1%
CO[C@@H]1CN(C)C(=O)c2ccc(NC(=O)C3CCC3)cc2OC[C@H](C)N(C(=O)CN(C)C)C[C@H]1C	0.087%
O=C(C[C@H]1C[C@H]2c3cc(NC(=O)Nc4ccccc4)ccc3O[C@H]2[C@H](CO)O1)NC1CCCC1	2.44%
C[C@H]1CN([C@@H](C)CO)C(=O)c2cccc(NC(=O)Nc3ccccc3)c2O[C@H]1CN(C)Cc1ccc(C(F)(F)F)cc1	-14.8%
CNC[C@H]1OCCCC[C@H](C)Oc2ccc(NS(C)(=O)=O)cc2C(=O)N([C@@H](C)CO)C[C@H]1C	5.37%
CNC[C@@H]1Oc2cc(C#CC3(O)CCCC3)ccc2S(=O)(=O)N([C@@H](C)CO)C[C@H]1C	-0.413%
CN(C)CC(=O)N[C@@H]1CC[C@@H](CCn2cc(C3CC3)nn2)O[C@H]1CO	-8.32%
CC(C)C#Cc1ccc2c(c1)O[C@H](CN(C)CC1CCOCC1)[C@@H](C)CN([C@H](C)CO)S2(=O)=O	0.383%
O=C(Nc1ccccc1F)N[C@H]1C=C[C@H](CC(=O)N2CCCCC2)O[C@H]1CO	11.6%
O=C(NCC[C@@H]1CC[C@@H](NC(=O)C2CCCC2)[C@H](CO)O1)c1cnccn1	-12%
O=C(CN1CCOCC1)N[C@H]1CC[C@@H](CCNS(=O)(=O)c2ccccc2F)O[C@H]1CO	0.878%
COCCNC(=O)C[C@H]1CC[C@H](NS(=O)(=O)c2ccc(C)cc2)[C@@H](CO)O1	-9.8%
C[C@@H]1CN([C@H](C)CO)S(=O)(=O)c2ccc(-c3ccccc3)cc2O[C@@H]1CN(C)C(=O)C1CC1	7.84%
C[C@H](O)C#Cc1ccc2c(c1)O[C@H](CN(C)C(=O)C1CC1)[C@@H](C)CN([C@H](C)CO)S2(=O)=O	7.79%
C[C@@H]1CN([C@H](C)CO)S(=O)(=O)c2ccc(C#CC3CCCCC3)cc2O[C@H]1CN(C)C(=O)Cc1ccncc1	-42.6% and -20.9%
O=C(C[C@@H]1C=C[C@H](NC(=O)C2CCC2)[C@@H](CO)O1)NCC1CC1	10.5%
CO[C@H]1CN(C)C(=O)c2cc(NS(=O)(=O)CC(F)(F)F)ccc2OC[C@H](C)N(C(=O)c2ccc3c(c2)OCO3)C[C@H]1C	13%
O=C(N[C@@H]1CC[C@@H](CCNS(=O)(=O)Cc2ccccc2)O[C@@H]1CO)c1ccccc1F	-4.43%
O=C(C[C@@H]1CC[C@@H](NC(=O)c2ccc3c(c2)OCO3)[C@H](CO)O1)NCc1ccc(F)cc1	-0.86%
O=C(C[C@@H]1CC[C@H](NC(=O)C2CC2)[C@@H](CO)O1)NCc1ccncc1	3.36%

SMILES	inhibition
COc1ccccc1C(=O)Nc1ccc2c(c1)C(=O)N(C)C[C@@H](OC)[C@@H](C)CN(C)[C@H](C)CO2	1.85%
C[C@@H]1CN([C@H](C)CO)C(=O)c2cccc(NC(=O)CCCCCC(=O)Nc3ccccc3N)c2O[C@H]1CN(C)Cc1ccc(Oc2ccccc2)cc1	-2.58%
C[C@H]1CN([C@@H](C)CO)S(=O)(=O)c2ccc(-c3cccnc3)cc2O[C@H]1CN(C)C(=O)C1CCCCC1	0.754%
COc1ccc(CNC(=O)C[C@H]2CC[C@H](NC(=O)Nc3ccc4c(c3)OCO4)[C@H](CO)O2)cc1	13.2%
CO[C@@H]1CN(C)C(=O)c2ccc(NC(=O)Nc3c(C)noc3C)cc2OC[C@@H](C)NC[C@H]1C	0.549%
O=C(CCCCCC(=O)Nc1ccccc1O)N/N=C/c1ccc(I)cc1	14.9%
CN1CCN(C(=O)c2cc3c(c(-c4cccc(-c5ccc(C(=O)N(C)C)cc5)c4)n2)[C@@H](CCO)N([S@](=O)C(C)(C)C)C3)CC1	-12.8%
C[C@H](CO)N1C[C@H](C)[C@@H](CN(C)C(=O)c2ccccc2)OCCCC[C@H](C)Oc2ccc(NC(=O)c3ccccc3)cc2C1=O	-18.6%
CO[C@@H]1CN(C)C(=O)c2cc(NC(=O)c3ccno3)ccc2OC[C@@H](C)N(S(C)(=O)=O)C[C@@H]1C	4.22%
COC(=O)[C@H](Cc1ccc(N=[N+]=[N-])cc1)N1CC2=C[C@@H](C3CC3)n3c(=O)n(C)c(=O)n3[C@H]2[C@@H]1[C@@H](O)Cc1ccccc1	1.09%
C[C@@H]1CN([C@@H](C)CO)C(=O)c2cc(-c3cccnc3)cnc2O[C@H]1CN(C)Cc1ccc(-c2ccccc2)cc1	7.86%
C/C=C/c1ccc2c(c1)O[C@H](CN(C)C(=O)C1CCCCC1)[C@@H](C)CN([C@@H](C)CO)S2(=O)=O	13.7%
C[C@@H](NC(=O)C[C@@H]1C[C@@H]2c3cc(NC(=O)c4cccnc4)ccc3O[C@@H]2[C@H](CO)O1)c1ccccc1	4.89%
O=C(C[C@@H]1C[C@@H]2c3cc(NC(=O)c4ccc5c(c4)OCO5)ccc3O[C@@H]2[C@H](CO)O1)NCC1CC1	6.48%
O=S(=O)(N[C@@H]1CC[C@@H](CCn2cc(-c3ccccn3)nn2)O[C@@H]1CO)c1cccc(Cl)c1	1.97%
COc1ccccc1-c1cn(CC[C@H]2CC[C@@H](NC(=O)Cc3ccccn3)[C@@H](CO)O2)nn1	9.32%
C[C@@H]1CN([C@H](C)CO)S(=O)(=O)c2ccc(C#CC3(O)CCCC3)cc2O[C@@H]1CN(C)C(=O)c1cccnc1	5.12%
O=C(C[C@@H]1CC[C@@H](NC(=O)C2CC2)[C@H](CO)O1)NCc1ccncc1	9.6%
